# Compound activity: PubChem BioAssay, several laboratories
# CF NFkB block = cystic fibrosis NF-kB activation inhibition | KKLEB NF-kB-GFP reporter, PAF-induced, GFP fluorescence overnight | inhibition, % at 5 µM | 360,000 tested, 0.86% active;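 active = at least 50% inhibition at 5 µM, scaled per plate between neutral and stimulator controls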;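 note: PAF is a Pseudomonas aeruginosa culture filtrate used as stimulus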
# KKLEB cytotox = reduces viability of KKLEB cystic fibrosis airway cells | 360,000 tested, 0.36% active | KKLEB CF airway cells viability, ATPlite luminescence, overnight; hits give low values; cells stimulated with P. aeruginosa culture filtrate | activity change (cytotoxicity), % at 5 µM;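 active = corrected activity change at or below -50% at 5 µM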
# TWEAK-Fn14 inh = inhibitors of TWEAK-Fn14 interaction signaling; TWEAK-stimulated Fn14 reporter cells, luciferase luminescence, 8 h; inhibition, % at 10 µM; 360,000 tested, 2% active; in the data active = inhibition above about 50%
# LGR2 antag = Drosophila LGR2 receptor signaling inhibition | AID 720647 | HEK293 LGR2, CRE-luciferase, bursicon-stimulated, 4 h | inhibition, % at 9.99 µM | 380,000 tested, 0.35% active;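 active = drop in luminescence signal, shown as inhibition above about 50% in the replicate tests, limit read from the data, passing the limit was not always enough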;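 note: agonist challenge used bursicon conditioned medium at about half maximal strength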
# TROY signal inh = blocks TROY-dependent signaling in reporter cells. Q293 LMP1-TROYcd NF-kB luciferase reporter, 4 h. inhibition, % at 10 µM. 360,000 tested, 0.98% active. AID 1347056;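 active = compounds whose plate-normalised and pattern-corrected inhibition of the luciferase reporter signal at the single screening dose is 50% or more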
# EWS-Fli inh = inhibitors of EWS/Fli oncoprotein transcriptional activity; A673 NR0B1-luciferase reporter, viability-normalised; inhibition, % at 12.6 µM; 350,000 tested, 0.67% active; AID 651661;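 active = mean inhibition of at least 50% after viability correction, with every replicate also passing that limit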;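 note: firefly luciferase signal divided by Alamar Blue viability fluorescence both relative to DMSO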
# Numbers stand for hits; n = inactive; x = no result shown. In the library only some 2.6% were active in any assay of this set; here they are far more common.
SMILES,CF NFkB block,KKLEB cytotox,TWEAK-Fn14 inh,LGR2 antag,TROY signal inh,EWS-Fli inh
CCCCOc1cccc(-c2cc(C(=O)NNC(=S)NCC)c3ccccc3n2)c1,n,n,n,x,n,x
CC(C)OC(=O)C(C(=O)C(F)(F)F)c1cc(NS(=O)(=O)c2ccc3ccccc3c2)c2ccccc2c1O (stereo not given),n,n,62,x,68,x
COc1ccc(-n2nc(C#N)c(Cl)cc2=O)cc1,77,n,96,105,61,53
COc1cc(O)c(C(C)=O)c2c1C=CC(C)(C)O2,n,n,n,n,n,n
CC(C)(C)C1CCc2c(sc(NC(=O)CSc3ncn[nH]3)c2C#N)C1 (stereo not given),n,n,n,x,n,x
CN(CCc1ccccc1)C(=O)c1ccc(NC(=O)Cc2ccc(NC(=O)C3CCN(C(=O)CCc4ccccc4)CC3)cc2)cc1,n,n,55,n,n,n
O=C(Nc1ccc(C(F)(F)F)cc1)N1CCN(c2ccnc3cc(Cl)ccc23)CC1,n,n,n,n,57.8,n
COCCn1c(C)cc(C(=O)COC(=O)c2n[nH]c3ccccc23)c1C,n,-59,86,x,54,x
CN1CCN(C2=C(Cl)C(=O)c3ccccc3C2=O)CC1,n,n,n,72.2,n,n
CC(C)CC#Cc1cnc2c(c1)C(=O)N([C@H](C)CO)C[C@H](C)[C@@H](CN(C)C(=O)Nc1ccccc1F)O2,x,x,x,n,x,n
CN[C@H]1CCc2cc(OC)c(OC)c(OC)c2-c2ccc(OC)c(=O)cc21,n,n,n,n,n,57
Cc1cc(C)c(C(=O)/C=C/C=C/c2ccccc2)c(=O)[nH]1,n,n,n,n,n,x
CCCC(=O)N1CCN(c2ccc(NC(=O)c3cc4ccccc4o3)cc2Cl)CC1,n,n,95,x,81,x
COc1cccc(C(=O)C(CCC#N)c2ccccc2)c1 (stereo not given),n,n,n,n,n,n
O=C(NNc1c2ccccc2nc2ccccc12)c1ccc(O)cc1O,n,n,n,n,n,x
O=C(Nc1ccc(N2CCN(C(=O)c3ccccc3)CC2)c(Cl)c1)c1ccco1,n,n,n,x,n,x
C/C(=N\NC(=O)c1ccc(Cl)cc1)c1cccs1,n,n,n,n,n,n
CN1C(=O)c2cc(NC(=O)c3ccccc3Cl)ccc2OC[C@@H]2O[C@@H](CC(=O)NCC(F)(F)F)CC[C@@H]21,x,x,x,x,x,n
COc1ccc([C@H]2C[C@H](n3cc(-c4ccc(F)cc4)nn3)[C@@H](O)CN2Cc2cccs2)cc1,n,n,n,n,n,n
C[C@@H]1CN([C@@H](C)CO)C(=O)Cc2cc(NC(=O)Nc3ccc(C(F)(F)F)cc3)ccc2O[C@@H]1CN(C)C(=O)NC1CCCCC1,x,x,x,n,x,59
CCOC(=O)N1CCN(C(=O)/C(=C/c2ccc(OC)cc2)NC(=O)c2ccccc2)CC1,n,n,n,x,n,x
COc1ccc(NC(=O)Nc2ccc3c(c2)C(=O)N([C@H](C)CO)C[C@@H](C)[C@@H](CN(C)Cc2ccc(C(F)(F)F)cc2)OCCCC[C@@H](C)O3)cc1,x,x,x,n,x,n
O=[N+]([O-])c1ccc(O)c(/C=N\N=C2c3ccccc3-c3ccccc32)c1,n,-51,n,n,n,x
C[C@@H]1CCCCO[C@H](CN(C)S(=O)(=O)c2ccc(F)cc2)[C@@H](C)CN([C@@H](C)CO)C(=O)c2cc(NS(C)(=O)=O)ccc2O1,x,x,x,n,x,n
C#Cc1ccc([C@H]2C=C(C(=O)NCc3nc4ccccc4[nH]3)O[C@@H](OCCCCO)C2)cc1,x,x,x,x,x,n
SMILES,CF NFkB block,KKLEB cytotox,TWEAK-Fn14 inh,LGR2 antag,TROY signal inh,EWS-Fli inh
Cc1cc2c(cc1C)CSC(c1ccc(O)cc1)SC2,n,n,55,n,n,n
N/C(=N\OC(=O)c1ccc(=O)n(Cc2ccccc2)c1)c1ccccn1,n,n,n,n,n,n
Cc1ccc(S(=O)(=O)N2CCN(Cc3nc4ccccc4[nH]3)CC2)cc1C,n,n,n,n,52.8,x
O=C(CSCC(=O)N1CCN(c2ccccc2)CC1)Nc1nc(-c2ccc(Cl)s2)cs1,n,n,72,n,n,n
CC(=O)Nc1ccc(Sc2ccc([N+](=O)[O-])o2)cc1,90,-50,95,n,n,61
COc1ccc(S(=O)(=O)N(C)C[C@H]2OCCCC[C@H](C)Oc3ccc(NC(=O)Nc4c(C)noc4C)cc3C(=O)N([C@@H](C)CO)C[C@@H]2C)cc1,x,x,x,n,x,n
CS(=O)(=O)c1nc([N+](=O)[O-])nn1CCCc1ccccc1,90,n,87,x,n,x
COc1ccccc1Nc1nc(N)nc(CCl)n1,n,n,n,n,n,57.2
N#C[C@H]1[C@@H](c2ccc(C3=CCCC3)cc2)[C@@H](CO)N1C(=O)c1ccccn1,x,x,x,n,x,n
[C-]#[N+][C@H](O[C@@H]1O[C@H](CO)[C@@H](O)[C@H](O)[C@H]1O)c1ccccc1,n,n,n,n,n,n
COc1ccc(C)cc1Nc1n[n+](-c2ccccc2)c(-c2c(OC)ccc3ccccc23)s1,n,n,57.9,n,n,n
CC1(C)CCN2CCC(C)(C)c3c(O)ccc1c32,n,n,64,n,n,n
COc1ccc(-n2cc(CNCC3CCOCC3)c(-c3cccc(F)c3)n2)cc1,n,n,84.3,n,n,n
Cc1cccc(N2CCN(C(=O)CCCn3c(=S)[nH]c4cc5c(cc4c3=O)OCO5)CC2)c1C,n,n,n,x,n,x
O=C(C[C@H]1C=C[C@@H](NS(=O)(=O)c2ccccc2)[C@H](CO)O1)N1CCc2ccccc2C1,x,x,x,n,x,n
COC(=O)c1c(NC(=S)Nc2ccc(CC(=O)O)cc2)sc(C)c1C,n,n,87.5,n,n,x
Cc1ccc(/C=N/Nc2nc(C(C)(C)C)cs2)o1,n,n,n,n,n,n
CN(C)S(=O)(=O)c1ccc(NC(=O)c2ccccn2)cc1,n,n,n,x,n,x
COc1ccc(C(=O)N2CCN(c3ccc([N+](=O)[O-])c(NCCc4ccc(OC)c(OC)c4)c3)CC2)cc1,n,n,92.2,n,62.6,x
CCC(=O)Nc1ccc2c(c1)OC[C@@H](C)N(C(=O)CC)C[C@@H](C)[C@@H](OC)CN(C)C2=O,x,x,x,n,x,n
COc1ccccc1NC(=O)C1=C(C)NC(SCC(=O)c2ccccc2)=C(C#N)C1c1ccco1 (stereo not given),n,n,55.9,x,n,x
Cc1ccc(S(=O)(=O)N2C[C@@H]3CCCC[C@@H]3[C@@H](C)[C@H]2c2cn(Cc3ccccc3)c3ccccc23)cc1,n,n,61.4,n,n,n
Cc1nc2ccccc2c2oc(C(=O)NCc3ccccn3)cc12,n,n,n,n,n,n
O=C(Nc1ccccc1F)N[C@@H]1CC[C@@H](CCNC(=O)C2CC2)O[C@@H]1CO,x,x,x,n,x,n
O=C(NC1=C(NC2CCS(=O)(=O)C2)C(=O)c2ccccc2C1=O)c1ccccc1 (stereo not given),79.3,n,92.5,78.0,56.4,n
N=c1n(CC(=O)c2ccc(Br)s2)c2ccccc2n1Cc1ccccc1,n,n,n,n,n,60
